# Experimental data: the supplement of paper PMC6411743
# ± gives the standard deviation of the averaged measurements. Targets with the largest changes are over-represented here; the source holds about 6,500 in all.
# Compound: Nc1ncnc2c1ncn2[C@@H]1O[C@H](COP(=O)(O)OP(=O)(O)OP(=O)(O)O)[C@@H](O)[C@H]1O [adenosine triphosphate]
# Experiment: NP40-soluble protein abundance relative to vehicle (solubility fold change) (ratio); higher = more soluble protein in presence of ATP
# Outline: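 Data come from three independent experiments in which Dounce-homogenised Jurkat crude lysate was treated at eight concentrations from 0.1 to 10 mM. Treatment ran 10 min at room temperature and then 3 min at 37 °C, after which 0.8% NP40 and benzonase were added for 60 min at 4 °C before ultracentrifugation. The supernatant underwent TMT labelling and LC-MS/MS, and vsn-normalised intensities were expressed as fold change against the detergent-processed vehicle in each replicate.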
# Chain of UniProt O95573 (O95573 whole entry): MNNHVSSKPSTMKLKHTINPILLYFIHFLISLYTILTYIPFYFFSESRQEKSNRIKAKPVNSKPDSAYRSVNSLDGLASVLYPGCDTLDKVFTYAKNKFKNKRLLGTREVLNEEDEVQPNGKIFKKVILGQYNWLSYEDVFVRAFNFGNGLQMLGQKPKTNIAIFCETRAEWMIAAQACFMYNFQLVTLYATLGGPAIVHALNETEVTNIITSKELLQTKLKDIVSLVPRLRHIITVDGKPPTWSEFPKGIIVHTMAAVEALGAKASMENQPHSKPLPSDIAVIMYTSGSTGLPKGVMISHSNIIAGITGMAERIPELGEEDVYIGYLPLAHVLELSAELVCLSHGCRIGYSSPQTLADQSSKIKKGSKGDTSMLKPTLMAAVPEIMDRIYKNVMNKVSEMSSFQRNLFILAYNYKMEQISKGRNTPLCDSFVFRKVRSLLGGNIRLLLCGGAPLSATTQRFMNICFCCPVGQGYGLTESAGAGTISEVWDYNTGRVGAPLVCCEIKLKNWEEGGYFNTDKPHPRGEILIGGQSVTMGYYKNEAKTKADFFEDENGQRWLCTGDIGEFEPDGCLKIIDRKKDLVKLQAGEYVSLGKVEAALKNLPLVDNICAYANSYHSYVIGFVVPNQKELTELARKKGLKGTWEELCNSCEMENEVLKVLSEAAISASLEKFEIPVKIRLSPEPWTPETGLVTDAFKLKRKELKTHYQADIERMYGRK
# Chain of UniProt P61204 (P61204 whole entry): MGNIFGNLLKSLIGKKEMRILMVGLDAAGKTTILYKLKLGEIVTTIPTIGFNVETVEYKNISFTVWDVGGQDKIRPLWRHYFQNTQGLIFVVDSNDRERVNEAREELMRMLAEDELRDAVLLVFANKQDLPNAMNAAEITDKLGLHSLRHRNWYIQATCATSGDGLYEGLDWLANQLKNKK
# Chain of UniProt P08621 (P08621 whole entry): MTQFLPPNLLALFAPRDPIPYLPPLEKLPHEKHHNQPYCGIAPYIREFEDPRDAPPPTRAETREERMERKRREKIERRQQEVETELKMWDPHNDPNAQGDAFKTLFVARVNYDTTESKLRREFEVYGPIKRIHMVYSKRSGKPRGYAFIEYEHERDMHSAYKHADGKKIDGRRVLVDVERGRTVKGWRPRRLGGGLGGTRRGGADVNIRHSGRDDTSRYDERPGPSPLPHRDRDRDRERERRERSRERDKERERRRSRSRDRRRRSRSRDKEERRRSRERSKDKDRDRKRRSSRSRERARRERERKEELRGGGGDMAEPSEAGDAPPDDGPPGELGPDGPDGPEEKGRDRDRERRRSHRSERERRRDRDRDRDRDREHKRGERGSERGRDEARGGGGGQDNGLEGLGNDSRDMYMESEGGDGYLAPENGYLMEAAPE
# Chain of UniProt P08134 (P08134 whole entry, one chain of several): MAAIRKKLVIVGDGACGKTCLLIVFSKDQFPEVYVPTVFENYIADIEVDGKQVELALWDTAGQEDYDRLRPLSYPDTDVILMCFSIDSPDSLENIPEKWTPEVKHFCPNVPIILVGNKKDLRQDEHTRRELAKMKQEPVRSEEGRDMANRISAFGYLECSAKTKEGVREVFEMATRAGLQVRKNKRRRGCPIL
# Chain of UniProt P20933 (P20933 whole entry): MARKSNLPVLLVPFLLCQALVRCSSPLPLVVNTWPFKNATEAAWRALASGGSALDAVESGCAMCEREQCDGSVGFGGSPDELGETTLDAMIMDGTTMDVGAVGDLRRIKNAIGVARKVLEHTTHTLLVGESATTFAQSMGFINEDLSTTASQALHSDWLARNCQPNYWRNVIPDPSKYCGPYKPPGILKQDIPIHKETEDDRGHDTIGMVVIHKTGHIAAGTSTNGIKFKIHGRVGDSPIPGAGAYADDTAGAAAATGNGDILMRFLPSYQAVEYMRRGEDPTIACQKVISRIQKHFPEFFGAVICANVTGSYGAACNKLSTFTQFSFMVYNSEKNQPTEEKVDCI
# Chain of UniProt P35610 (P35610 whole entry): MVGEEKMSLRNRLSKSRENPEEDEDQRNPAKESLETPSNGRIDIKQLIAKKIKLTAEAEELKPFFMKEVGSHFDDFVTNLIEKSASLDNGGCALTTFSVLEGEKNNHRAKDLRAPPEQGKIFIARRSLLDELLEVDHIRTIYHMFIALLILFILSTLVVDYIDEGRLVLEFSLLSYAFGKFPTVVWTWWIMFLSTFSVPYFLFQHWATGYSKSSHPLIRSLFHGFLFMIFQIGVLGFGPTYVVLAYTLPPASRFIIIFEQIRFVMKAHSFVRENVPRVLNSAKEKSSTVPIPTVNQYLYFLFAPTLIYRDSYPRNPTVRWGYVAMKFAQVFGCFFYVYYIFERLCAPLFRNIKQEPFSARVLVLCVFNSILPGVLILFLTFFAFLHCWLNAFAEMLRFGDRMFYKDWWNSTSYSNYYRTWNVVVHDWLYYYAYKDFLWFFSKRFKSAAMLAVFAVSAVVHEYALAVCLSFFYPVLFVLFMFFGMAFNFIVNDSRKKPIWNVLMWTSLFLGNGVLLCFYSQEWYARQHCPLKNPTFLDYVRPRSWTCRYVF
# Chain of UniProt P67775 (P67775 whole entry): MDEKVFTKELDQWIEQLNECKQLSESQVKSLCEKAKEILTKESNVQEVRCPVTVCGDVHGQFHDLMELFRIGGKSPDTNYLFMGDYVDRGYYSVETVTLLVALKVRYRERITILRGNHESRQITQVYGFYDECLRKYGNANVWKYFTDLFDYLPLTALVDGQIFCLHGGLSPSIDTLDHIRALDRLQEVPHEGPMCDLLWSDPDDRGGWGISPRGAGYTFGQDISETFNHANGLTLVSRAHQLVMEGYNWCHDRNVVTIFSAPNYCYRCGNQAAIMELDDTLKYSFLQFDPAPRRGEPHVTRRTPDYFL
# Chain of UniProt P26639 (P26639 whole entry): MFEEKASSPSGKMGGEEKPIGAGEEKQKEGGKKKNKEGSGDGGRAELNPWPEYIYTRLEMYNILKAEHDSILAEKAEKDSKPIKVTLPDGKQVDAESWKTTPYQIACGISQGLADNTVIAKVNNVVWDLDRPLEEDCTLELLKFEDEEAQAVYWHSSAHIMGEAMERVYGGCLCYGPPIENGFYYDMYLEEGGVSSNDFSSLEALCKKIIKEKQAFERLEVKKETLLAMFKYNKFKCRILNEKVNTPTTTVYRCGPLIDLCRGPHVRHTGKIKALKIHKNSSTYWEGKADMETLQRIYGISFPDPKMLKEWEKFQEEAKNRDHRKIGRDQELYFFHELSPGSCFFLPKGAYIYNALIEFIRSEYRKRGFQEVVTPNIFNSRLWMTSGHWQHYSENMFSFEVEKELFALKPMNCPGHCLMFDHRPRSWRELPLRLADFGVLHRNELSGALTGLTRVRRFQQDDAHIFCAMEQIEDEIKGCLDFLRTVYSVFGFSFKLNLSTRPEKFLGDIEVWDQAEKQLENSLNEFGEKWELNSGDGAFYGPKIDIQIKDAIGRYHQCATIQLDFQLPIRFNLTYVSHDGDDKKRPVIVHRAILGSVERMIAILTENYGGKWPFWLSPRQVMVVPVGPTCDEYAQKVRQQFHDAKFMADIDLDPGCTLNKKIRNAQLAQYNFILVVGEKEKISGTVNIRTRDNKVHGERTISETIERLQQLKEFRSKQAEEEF
# Chain of UniProt P46527 (P46527 whole entry): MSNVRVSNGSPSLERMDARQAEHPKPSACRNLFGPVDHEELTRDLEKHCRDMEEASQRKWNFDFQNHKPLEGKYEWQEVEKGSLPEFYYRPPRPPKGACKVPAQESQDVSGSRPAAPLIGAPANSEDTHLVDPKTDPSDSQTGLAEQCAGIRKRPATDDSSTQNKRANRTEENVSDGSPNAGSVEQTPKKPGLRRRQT
# Chain of UniProt P26368 (P26368 whole entry): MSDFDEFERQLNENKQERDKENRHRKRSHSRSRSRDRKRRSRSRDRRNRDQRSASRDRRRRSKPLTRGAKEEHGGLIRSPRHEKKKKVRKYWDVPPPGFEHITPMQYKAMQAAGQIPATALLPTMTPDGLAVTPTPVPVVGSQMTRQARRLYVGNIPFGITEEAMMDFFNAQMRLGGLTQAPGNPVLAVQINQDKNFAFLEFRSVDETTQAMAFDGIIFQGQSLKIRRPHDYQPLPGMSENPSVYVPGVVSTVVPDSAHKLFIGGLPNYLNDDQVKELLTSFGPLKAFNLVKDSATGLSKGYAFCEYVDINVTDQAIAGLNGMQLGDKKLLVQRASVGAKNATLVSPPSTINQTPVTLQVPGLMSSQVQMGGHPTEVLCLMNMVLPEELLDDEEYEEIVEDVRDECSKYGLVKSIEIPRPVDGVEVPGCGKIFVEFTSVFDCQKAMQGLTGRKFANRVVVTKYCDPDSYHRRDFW
# Chain of UniProt O75531 (O75531 whole entry): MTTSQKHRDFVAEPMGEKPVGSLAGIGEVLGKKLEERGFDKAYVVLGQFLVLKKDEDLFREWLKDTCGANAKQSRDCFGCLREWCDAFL
# Chain of UniProt O95721 (O95721 whole entry): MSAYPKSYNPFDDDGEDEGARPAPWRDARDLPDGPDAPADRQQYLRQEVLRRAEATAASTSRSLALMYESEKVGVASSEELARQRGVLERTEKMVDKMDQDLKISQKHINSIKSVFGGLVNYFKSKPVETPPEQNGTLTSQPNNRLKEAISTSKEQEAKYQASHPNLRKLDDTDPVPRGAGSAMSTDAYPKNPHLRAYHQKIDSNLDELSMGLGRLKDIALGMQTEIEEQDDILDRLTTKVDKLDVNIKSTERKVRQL
# Chain of UniProt P59190 (P59190 whole entry): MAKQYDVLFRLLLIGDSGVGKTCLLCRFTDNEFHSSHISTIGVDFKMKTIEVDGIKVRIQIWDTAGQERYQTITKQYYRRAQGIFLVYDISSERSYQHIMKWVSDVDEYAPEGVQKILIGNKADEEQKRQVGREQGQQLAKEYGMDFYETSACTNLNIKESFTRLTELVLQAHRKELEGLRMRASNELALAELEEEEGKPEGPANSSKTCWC
# Chain of UniProt P10606 (P10606 whole entry): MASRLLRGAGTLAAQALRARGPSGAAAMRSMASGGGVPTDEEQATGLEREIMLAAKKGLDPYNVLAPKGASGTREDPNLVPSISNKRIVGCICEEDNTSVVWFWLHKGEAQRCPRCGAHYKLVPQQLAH
Target,NP40-soluble protein abundance (concentration: 1mM),NP40-soluble protein abundance (concentration: 2mM),NP40-soluble protein abundance (concentration: 4mM),NP40-soluble protein abundance (concentration: 6mM),NP40-soluble protein abundance (concentration: 8mM),NP40-soluble protein abundance (concentration: 10mM)
ACSL3 (UniProt O95573),1.02 ± 0.05,1.05 ± 0.028,1.03 ± 0.036,1 ± 0.11,1.03 ± 0.041,1.01 ± 0.031
UniProt P63218,0.812 ± 0.15,0.735 ± 0.17,0.799 ± 0.22,0.72 ± 0.12,0.77 ± 0.16,0.678 ± 0.18
UniProt P55769,1.03 ± 0.15,1.06 ± 0.11,1.13 ± 0.13,1.23 ± 0.11,1.28 ± 0.049,1.33 ± 0.24
TPMT (UniProt P51580),1 ± 0.084,1 ± 0.077,0.985 ± 0.064,0.954 ± 0.12,0.992 ± 0.057,0.979 ± 0.044
AKR1A1 (UniProt P14550),0.989 ± 0.046,0.979 ± 0.047,0.956 ± 0.048,0.959 ± 0.086,0.986 ± 0.059,0.944 ± 0.05
AGA (UniProt P20933),0.925 ± 0.059,0.964 ± 0.07,0.978 ± 0.079,0.94 ± 0.081,0.914 ± 0.064,0.876 ± 0.071
UniProt O95639|O95639-2|O95639-3,1.3 ± 0.028,1.38 ± 0.046,1.52 ± 0.06,1.64 ± 0.1,1.7 ± 0.039,1.73 ± 0.078
CD53 (UniProt P19397),0.898 ± 0.042,0.833 ± 0.05,0.85 ± 0.06,0.832 ± 0.049,0.823 ± 0.07,0.791 ± 0.093
PPP2CA (UniProt P67775),0.959 ± 0.061,0.925 ± 0.0053,0.908 ± 0.021,0.962 ± 0.033,0.9033 ± 0.007,0.9 ± 0.085
PSMC2 (UniProt P35998),0.9515 ± 0.0057,0.914 ± 0.029,0.882 ± 0.016,0.908 ± 0.1,0.899 ± 0.053,0.894 ± 0.047
UniProt P61225,1.01 ± 0.074,0.921 ± 0.091,0.92 ± 0.082,0.846 ± 0.11,0.932 ± 0.065,0.932 ± 0.016
CRTAP (UniProt O75718),1.11 ± 0.024,1.14 ± 0.032,1.16 ± 0.024,1.19 ± 0.034,1.19 ± 0.033,1.2 ± 0.052
POLR3D (UniProt P05423),0.986 ± 0.095,0.962 ± 0.062,0.949 ± 0.071,0.963 ± 0.12,0.965 ± 0.064,0.963 ± 0.065
UniProt P12268|H0Y4R1,1.14 ± 0.2,0.858 ± 0.18,0.957 ± 0.03,0.745 ± 0.14,0.636 ± 0.064,0.587 ± 0.058
UniProt P08621|P08621-2,1.33 ± 0.049,1.42 ± 0.083,1.59 ± 0.078,1.74 ± 0.096,1.88 ± 0.077,1.97 ± 0.14
XRCC5 (UniProt P13010),1.04 ± 0.055,1.01 ± 0.051,0.996 ± 0.039,0.961 ± 0.076,1 ± 0.024,0.993 ± 0.057
CTBS (UniProt Q01459),0.951 ± 0.04,0.98 ± 0.028,0.939 ± 0.038,0.957 ± 0.038,0.932 ± 0.032,0.955 ± 0.013
CST3 (UniProt P01034),0.964 ± 0.083,0.971 ± 0.063,1 ± 0.11,1.03 ± 0.11,1.05 ± 0.15,1.05 ± 0.14
UniProt P26368|P26368-2,1.96 ± 0.078,1.99 ± 0.078,2.01 ± 0.076,2.06 ± 0.032,2.11 ± 0.079,2.09 ± 0.12
ATRN (UniProt O75882),0.928 ± 0.039,0.947 ± 0.048,0.975 ± 0.015,0.959 ± 0.095,0.896 ± 0.01,0.899 ± 0.057

Target,NP40-soluble protein abundance (concentration: 1mM),NP40-soluble protein abundance (concentration: 2mM),NP40-soluble protein abundance (concentration: 4mM),NP40-soluble protein abundance (concentration: 6mM),NP40-soluble protein abundance (concentration: 8mM),NP40-soluble protein abundance (concentration: 10mM)
UniProt P11388|P11388-2|P11388-3|P11388-4,1.31 ± 0.066,1.41 ± 0.062,1.64 ± 0.06,1.76 ± 0.074,1.99 ± 0.11,2.03 ± 0.14
DCK (UniProt P27707),0.955 ± 0.067,0.98 ± 0.052,0.914 ± 0.046,0.935 ± 0.093,0.933 ± 0.03,0.948 ± 0.044
UniProt P62854,0.92 ± 0.095,0.912 ± 0.11,0.911 ± 0.18,0.809 ± 0.13,0.745 ± 0.099,0.843 ± 0.13
COX5B (UniProt P10606),0.9588 ± 0.0074,0.963 ± 0.013,0.966 ± 0.032,1.01 ± 0.028,0.936 ± 0.055,0.929 ± 0.012
SNRPA (UniProt P09012),1.01 ± 0.067,0.989 ± 0.09,0.973 ± 0.093,0.984 ± 0.1,0.992 ± 0.032,0.97 ± 0.006
UniProt P08134|Q5JR08,0.974 ± 0.053,0.998 ± 0.031,0.975 ± 0.024,1 ± 0.05,0.957 ± 0.067,0.971 ± 0.027
UniProt P06493,1.05 ± 0.054,1.06 ± 0.053,1.03 ± 0.063,1.03 ± 0.1,1.05 ± 0.058,1.05 ± 0.015
JAK1 (UniProt P23458),1.21 ± 0.015,1.21 ± 0.022,1.23 ± 0.032,1.16 ± 0.043,1.27 ± 0.047,1.26 ± 0.041
CDK6 (UniProt Q00534),0.984 ± 0.047,0.999 ± 0.051,0.988 ± 0.05,0.955 ± 0.058,0.966 ± 0.041,0.974 ± 0.064
AP3M2 (UniProt P53677),1.09 ± 0.019,1.08 ± 0.016,1.13 ± 0.043,1.02 ± 0.047,1.06 ± 0.051,1.08 ± 0.069
CTCF (UniProt P49711),1.02 ± 0.027,0.993 ± 0.036,0.972 ± 0.034,0.895 ± 0.046,0.927 ± 0.032,0.894 ± 0.027
UniProt P35251|P35251-2,1.23 ± 0.086,1.36 ± 0.093,1.45 ± 0.1,1.58 ± 0.11,1.51 ± 0.069,1.56 ± 0.084
BANF1 (UniProt O75531),5.83 ± 1.6,5.36 ± 0.56,5.89 ± 1.4,6.26 ± 1.4,5.6 ± 0.81,5.02 ± 1.8
ATF1 (UniProt P18846),0.986 ± 0.2,0.951 ± 0.033,1.02 ± 0.14,0.999 ± 0.054,0.97 ± 0.074,0.917 ± 0.068
UniProt P49354|H0YCW1,1.05 ± 0.088,1.01 ± 0.059,1.03 ± 0.053,0.955 ± 0.12,1.04 ± 0.076,0.996 ± 0.062
ARF3 (UniProt P61204),1.05 ± 0.21,1.01 ± 0.17,1.04 ± 0.13,0.961 ± 0.23,1.05 ± 0.073,0.996 ± 0.08
UniProt P67870|Q5SRQ6,0.972 ± 0.024,1 ± 0.021,1.013 ± 0.0063,1.05 ± 0.067,1.07 ± 0.019,1.04 ± 0.017
HSP90AB1 (UniProt P08238),1.01 ± 0.063,0.99 ± 0.052,0.983 ± 0.05,0.928 ± 0.069,0.953 ± 0.022,0.964 ± 0.064
SNAP29 (UniProt O95721),0.967 ± 0.086,0.943 ± 0.043,0.939 ± 0.055,0.967 ± 0.04,0.939 ± 0.036,0.877 ± 0.046
IGHMBP2 (UniProt P38935),1.41 ± 0.11,1.59 ± 0.088,1.84 ± 0.09,2.01 ± 0.13,2.19 ± 0.2,2.4 ± 0.14

Target,NP40-soluble protein abundance (concentration: 1mM),NP40-soluble protein abundance (concentration: 2mM),NP40-soluble protein abundance (concentration: 4mM),NP40-soluble protein abundance (concentration: 6mM),NP40-soluble protein abundance (concentration: 8mM),NP40-soluble protein abundance (concentration: 10mM)
SOAT1 (UniProt P35610),1.02 ± 0.042,1 ± 0.028,0.999 ± 0.055,0.97 ± 0.029,1.03 ± 0.019,0.971 ± 0.041
FBL (UniProt P22087),1.11 ± 0.075,1.13 ± 0.058,1.25 ± 0.047,1.544 ± 0.0074,1.93 ± 0.025,2.51 ± 0.15
UniProt P61201|P61201-2,0.9548 ± 0.0092,0.945 ± 0.031,0.9178 ± 0.005,0.968 ± 0.03,0.912 ± 0.043,0.916 ± 0.026
RBM34 (UniProt P42696),1.16 ± 0.026,1.21 ± 0.059,1.4 ± 0.097,1.57 ± 0.1,1.7 ± 0.18,1.85 ± 0.21
RHOA (UniProt P61586),0.996 ± 0.14,1.01 ± 0.078,0.968 ± 0.06,1.09 ± 0.069,0.939 ± 0.023,0.944 ± 0.027
UniProt P42285,1.07 ± 0.07,1.06 ± 0.035,1.09 ± 0.033,1.07 ± 0.031,1.2 ± 0.013,1.21 ± 0.066
EMD (UniProt P50402),1.13 ± 0.096,1.16 ± 0.1,1.14 ± 0.11,1.11 ± 0.1,1.12 ± 0.086,1.15 ± 0.05
UniProt P26639,1 ± 0.1,0.988 ± 0.075,0.95 ± 0.078,0.928 ± 0.11,0.989 ± 0.054,0.949 ± 0.042
UniProt P59190,1.18 ± 0.054,2.37 ± 1.5,1.25 ± 0.21,1.16 ± 0.23,1.22 ± 0.2,1.18 ± 0.15
MRPS25 (UniProt P82663),0.942 ± 0.092,0.951 ± 0.066,0.96 ± 0.043,0.881 ± 0.09,0.915 ± 0.081,0.928 ± 0.078
HMGN1 (UniProt P05114),1.23 ± 0.32,2 ± 0.51,1.5 ± 0.35,1.88 ± 0.89,1.67 ± 0.38,1.95 ± 1.1
UniProt Q01196|Q01196-8|Q01196-2,1.07 ± 0.026,1.08 ± 0.024,1.11 ± 0.016,1.17 ± 0.034,1.15 ± 0.028,1.21 ± 0.034
UniProt Q01543|Q01543-3|Q01543-2,0.989 ± 0.05,0.997 ± 0.013,0.996 ± 0.032,1.01 ± 0.048,0.969 ± 0.033,0.9608 ± 0.0033
UniProt P25398,0.879 ± 0.058,0.861 ± 0.073,0.813 ± 0.071,0.817 ± 0.087,0.761 ± 0.043,0.779 ± 0.061
GALT (UniProt P07902),0.994 ± 0.016,0.972 ± 0.068,0.983 ± 0.053,0.9753 ± 0.0077,0.935 ± 0.029,0.947 ± 0.02
UniProt Q06787-5|Q06787-6|Q06787-8|Q06787|Q06787-3|Q06787-7|Q06787-9|R9WNI0,1.16 ± 0.14,1.27 ± 0.1,1.56 ± 0.17,1.83 ± 0.13,2.14 ± 0.19,2.48 ± 0.15
HSPA4L (UniProt O95757),0.964 ± 0.015,0.9785 ± 0.0092,0.951 ± 0.018,0.987 ± 0.018,0.937 ± 0.036,0.949 ± 0.019
CCT8 (UniProt P50990),0.976 ± 0.029,0.909 ± 0.033,0.823 ± 0.036,0.86 ± 0.12,0.842 ± 0.081,0.835 ± 0.063
CDKN1B (UniProt P46527),0.964 ± 0.099,0.998 ± 0.057,0.985 ± 0.08,1.09 ± 0.077,0.919 ± 0.071,0.916 ± 0.1
GALK2 (UniProt Q01415),0.938 ± 0.068,0.975 ± 0.073,0.985 ± 0.012,0.86 ± 0.12,0.956 ± 0.066,0.968 ± 0.037
